Source: PubChem (National Center for Advancing Translational Sciences (NCATS))
A549 tox – Nrf2 qHTS screen for inhibitors: counterscreen for cytotoxicity. A549 ARE-Fluc cells, CellTiter-Fluor viability, 18-24 h. actives 0.16% (n = 390,000). Potency, µM (titrated, usually from 46 µM), without a hit: at the top dose activity change, negative = cytotoxicity, most hits filed as inhibitors. AID 504648, 2011; further: potency means the concentration at half of the fitted maximal effect; on the % scale 0 is the no-effect control and ±100 the full control effect
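A549 ARE_Fluc cells in 5% FBS OPTI-MEM were exposed to compounds in concentration-response for 18-24 h at 37 deg C. Viability was read by CellTiter-Fluor fluorescence (Ex 405/Em 525) after 30 min, before the luciferase read.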
Nrf2 block – Nrf2 qHTS screen for inhibitors; A549 ARE-Fluc reporter, luciferase luminescence, 18-24 h; Potency, µM (highest dose often 46 µM), inactives show at the highest dose activity change, negative = inhibition, most hits filed as inhibitors; actives 2.1% (n = 360,000); further: potency means the concentration at half of the fitted maximal effect; on the % scale 0 is the no-effect control and ±100 the full control effect; nearly all actives have a fitted effect of over 60% in size
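A549 ARE_Fluc cells, 5000/well, 5% FBS OPTI-MEM; compounds in dose-response, 18-24 h at 37 °C/5% CO2; CellTiter-Fluor viability read (Ex 405/Em 525), then BugLite luciferase luminescence = Nrf2 activity.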
ClpP mod – qHTS Assay for Activators of ClpP; ATP-dependent Clp protease proteolytic subunit (Bacillus subtilis (strain 168)), P80244; purified B. subtilis ClpP, FRET peptide cleavage, 20 min; Potency, µM (titrated, usually from 57.5 µM), without a hit: top-dose activity change, negative = active; actives 1.9% (n = 340,000); AID 651965, 2013; active means well fitted falling curve with a large enough effect; inconclusive means small, poorly fitted or top-dose-only effect; inactive means no such curve, though single readings can be large or run the other way; further: potency means the concentration at half of the fitted maximal effect; the source files actives as falling curves though it sought activators and does not explain the sign; nearly all actives have a fitted effect of over 65% in size
Target sequence (P80244 whole entry, looked up): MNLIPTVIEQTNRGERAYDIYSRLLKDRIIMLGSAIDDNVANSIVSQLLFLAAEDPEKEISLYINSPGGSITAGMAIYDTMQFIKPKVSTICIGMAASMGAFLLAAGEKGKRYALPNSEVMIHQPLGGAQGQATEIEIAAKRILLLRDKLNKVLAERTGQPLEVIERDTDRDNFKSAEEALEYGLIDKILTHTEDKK
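FRET quenching reversal measured ClpP activation: 10 microg/mL B. subtilis ClpP at pH 8 with the FRET-FV decapeptide, read at 430 nm after 320 nm excitation. The 20-min minus 0-min signal was scaled between DMSO/no-enzyme wells and ADEP (5.8 microM final).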
miR-21 act – qHTS Assay for Modulators of miRNAs and/orActivators of miR-21 | AID 2288, 2010 | HeLa miR-21 FLuc reporter, luciferase, 48 h | 340,000 tested, under 10 active | Potency, µM (titrated, usually from 38.3 µM), for inactives: at the highest dose activity change, positive = activation, hits mostly activators;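 further: % of control where 0% means no effect; miR-21 action dims this reporter so a rising signal means less miR-21 action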
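Using DMEM plus 10% FBS, HeLa miR-21-FLuc cells are incubated with test compounds (final up to about 40uM) for 48 hours; firefly luciferase signal is then imaged following reagent-mediated lysis.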
p53 reactivator – qHTS assay for re-activators of p53 using a Luc reporter | Potency, µM (highest dose often 92.2 µM), for the others: at the top dose activity change, positive = activation, hits mostly activators | actives 0.063% (n = 320,000) | H1299 p53-A138V BP100-luciferase reporter, luminescence, 24 h; further: potency means the concentration at half of the fitted maximal effect; % of control where 0% means no effect; nearly all actives have a fitted effect of over 45% in size
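H1299 (p53-null), stable ts p53-A138V + BP100-Luc; 1000 cells/well, Opti-MEM/10% FBS; cpd 4 pt, 1:5; 24 h, 37 deg C, 5% CO2; detection reagent 10 min RT; luminescence.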
Nrf2 ARE act – qHTS of Nrf2 Activators; AREc32 ARE-luciferase reporter (MCF7-derived line), luminescence, 24 h; actives 0.31% (n = 410,000); Potency, µM (doses to about 46.1 µM), for the others: top-dose activation, hits mostly activators; AID 624171, 2012; further: potency means the concentration at half of the fitted maximal effect; % of control where 0% means no effect; nearly all actives have a fitted effect of over 65% in size
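Nrf2 activation is followed as ARE-luciferase induction in the AREc32 line after one day of compound treatment; luminescence is read with Steady-Glo.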
Active calls of the source: *; ? = inconclusive; nt = no result shown; [ ] = dose if it differs, or a comment. The list is not random: actives were taken first. Their share in the collection is about 3.7%. Unless noted, the call rests on the fitted dose curve; in most records, active means well fitted curve in the direction sought with a large enough effect; inconclusive means small, poorly fitted or top-dose-only effect, or another doubt; inactive means no such curve, though single readings can be large; an effect the other way counts as inactive or inconclusive.

SMILES	A549 tox	Nrf2 block	ClpP mod	miR-21 act	p53 reactivator	Nrf2 ARE act
CC1=C(C#N)C(c2cccnc2)C2=C(N1)c1ccccc1C2=O (stereo not given)	0.4%	7.5%	0.1%	-2.0%	-5.0%	-0.6%
CC[N+]1(CC(=O)c2ccc(I)cc2)CCCCC1	nt	nt	-2.4%	nt	nt	nt
COc1cc(NS(=O)(=O)c2ccc(C)cc2C)cc(OC)c1OC	-21.0%	10.3µM*	2.2%	29.9%	0.6%	-0.3%
CC(C)CC(=O)Nc1nc(-c2ccc(S(=O)(=O)N3CCOCC3)cc2)cs1	2.3%	?	31.6µM*	13.5%	nt	3.0%
CCCN1CCC(=O)N(C(CSc2ccc(OC)cc2)c2ccccc2)CC1 (stereo not given)	-4.2%	14.9%	nt	nt	nt	nt
Cn1ncc2c(Nc3cccc(F)c3)ncnc21	19.9%	nt	-6.1%	-0.8%	nt	4.2%
Cc1ccc2oc(C(F)(F)C(F)F)cc(=O)c2c1	4.3%	7.8%	-1.3%	2.8%	3.8%	-1.6%
O=C1CCc2cc(S(=O)(=O)Nc3ccc(Cl)c(Cl)c3)ccc2N1	?	3.1%	nt	nt	nt	nt
Cc1ccc(O)c(CO)n1	0.1%	3.3%	nt	3.8%	1.7%	-0.2%
CCc1ccc(S(=O)(=O)c2nnn3c2nc(N2CCCC2)c2sccc23)cc1	4.5%	?	?	0.6%	nt	1.9%
COc1ccc(-n2cc(C(=O)NCCc3cc(OC)ccc3OC)c3ccccc3c2=O)cc1	-9.0%	2.6%	-4.7%	-9.5%	nt	0.3%
CCOC(=O)c1c(-c2ccccc2)oc2ccc(O)cc12	0.3%	-8.8%	-14.0%	-2.8%	nt	0.0%
CCOC(=O)C1CCCN(c2nc3c(S(=O)(=O)c4ccc(CC)cc4)nnn3c3ccsc23)C1 (stereo not given)	-0.6%	-13.1%	31.6µM*	1.2%	nt	-0.3%
Cc1ccc(-c2cc3ccccc3nc2N2CCOCC2)cc1	?	22.7%	nt	3.8%	-0.5%	2.5%
O=C(NCc1ccc2c(c1)OCO2)c1ccc2c(c1)N(Cc1c(F)cccc1Cl)C(=O)CS2	-17.9%	?	14.1µM*	9.2%	4.2%	5.9%
CCn1c2ccccc2c2cc(C3C(C#N)=C(N)OC4=C3C(=O)CC(C)(C)C4)ccc21 (stereo not given)	nt	nt	nt	-0.6%	-0.1%	nt
CCOc1ccc(-n2nc3ccc(NC(=O)COc4ccccc4C)cc3n2)cc1	2.8%	-19.6%	4.9%	1.5%	nt	-2.2%
Cc1nn(Cc2ccc(Cl)c(Cl)c2)c(C)c1NC(=O)c1cc(-c2ccc3c(c2)OCO3)on1	?	11.6µM*	-18.2%	-4.0%	-25.2%	3.8%
COc1ccc(OC)c(CCNC(=O)c2cc3cccc4c3n2CC(C)S4)c1 (stereo not given)	-1.4%	-28.6%	31.6µM*	23.1%	nt	4.8%
O=C(NCc1cccc(Br)c1)C1CCCCN1S(=O)(=O)c1ccc(F)cc1 (stereo not given)	9.5%	0.0%	-0.3%	-6.3%	nt	0.3%
CCCCCCn1cc(CN2CC(N3CCN(CCN(C)C)CC3)CS2(=O)=O)nn1 (stereo not given)	nt	nt	-1.6%	nt	nt	-0.3%
CCN1C(=O)[C@H]2[C@H]3[C@H](O)[C@H](O)CC(=O)[C@@H]3CC[C@H]2C1=O	nt	nt	-0.9%	nt	nt	nt
CCn1cc(C(=O)N2CCN(c3cc(Cl)ccc3C)CC2)c(=O)c2cc(S(=O)(=O)N3CCOCC3)ccc21	-12.1%	20.6µM*	1.3%	27.2%	nt	-0.7%
COc1ccc2[nH]c(C)c(C(=O)CNc3nccs3)c2c1	nt	nt	-3.0%	nt	nt	nt
O=C1NC(=O)C2(CCCC2C(=O)O)N1 (stereo not given)	-2.0%	6.2%	1.4%	nt	nt	0.2%
SMILES	A549 tox	Nrf2 block	ClpP mod	miR-21 act	p53 reactivator	Nrf2 ARE act
COc1cc2c(cc1NC(=S)Nc1cccc3ccccc13)oc1ccccc12	-2.3%	7.8%	10µM*	-15.2%	17.2%	4.7%
Cc1ccc(S(=O)(=O)n2nccc2-c2c(-c3ccccc3)noc2C)cc1	-2.0%	18.4µM*	nt	24.9%	0.7%	0.4%
N#CC1(NC(=O)CSc2nnc(C3CC3)n2N)CCCCC1	nt	nt	-0.1%	nt	nt	7.7%
Oc1c(C(c2ccccc2F)N2CCCCC2)sc2nc(-c3ccco3)nn12 (stereo not given)	11.8%	nt	-0.1%	-4.4%	nt	8.5%
CCCCNC(=O)C1=C(N)C(C(=O)Nc2ccc(C)c(S(=O)(=O)N3CCCCC3)c2)SC1=Nc1ccc(C)cc1C (stereo not given)	-15.4%	?	-3.3%	10.9%	11.5%	4.1%
O=[N+]([O-])c1ccc(C(=S)N2CCN(c3ccc(F)cc3)CC2)cc1	-1.1%	18.4µM*	nt	1.1%	-0.3%	3.1%
CC(C)(Oc1ccc(Cl)cc1)C(=O)NC1CCCCC1	0.5%	-1.1%	20µM*	nt	6.3%	0.2%
COC(C(=O)Nc1ccc(S(=O)(=O)Nc2ccc(F)cc2)cc1)c1ccccc1 (stereo not given)	-0.2%	-13.0%	nt	11.5%	?	0.5%
O=C1C(=C(c2ccccc2)c2ccccc2)Nc2ccccc21	?	?	3.3%	20.6%	8.9%	12.6µM*
Cn1nc(C(=O)Nc2ccc(Cl)cc2)cc1C(=O)Nc1ccc(Cl)cc1	-6.3%	-4.2%	-5.9%	1.1%	2.8%	2.8%
COc1ccc(-c2nc(-c3ccccc3)c(-c3ccc(O)cc3)[nH]2)cc1	-8.5%	?	5.01µM*	15.7%	nt	-3.0%
O=C(C=Cc1ccco1)c1ccc2ccccc2c1	-3.4%	?	-3.6%	nt	nt	7.94µM*
CCS(=O)(=O)N1CCc2cc(C(=O)Nc3cc(OC)c(Cl)cc3OC)ccc21	6.9%	5.2%	?	0.7%	nt	5.5%
CCN(CC)CCCN(Cc1cc2cc(OC)c(OC)cc2[nH]c1=O)C(=O)Nc1ccccc1	7.1%	8.4%	31.6µM*	-14.8%	5.3%	3.6%
Cc1cc2c(s1)c1cnn(Cc3ccc(Cl)cc3)c(=O)c1n2C	-5.6%	3.4%	nt	nt	nt	nt
O=C(NC1CC(=O)N(c2ccccc2)C1)c1cccs1 (stereo not given)	1.0%	nt	1.9%	-0.6%	nt	1.0%
Cc1nn(-c2ccccc2)c2c1cc1c(=O)[nH]c(=O)nc-1n2-c1cccc(C(F)(F)F)c1	18.4%	?	3.3%	-1.3%	nt	-0.3%
O=C(Cc1c(O)c2ccccc2[nH]c1=O)NCc1cccc(F)c1	11.8%	nt	28.2µM*	-1.9%	-3.8%	-0.5%
Cc1ccc(NC(=O)c2ccc(NC(=O)N3CCSc4ncccc43)cc2)cc1Cl	-27.0%	?	31.6µM*	11.2%	nt	2.7%
